Data reported in PubChem BioAssay.
The source made the active and inactive calls.

Assays:
[1] = compound effects on differentiated 3T3-L1 adipocyte viability – cell-based, 3T3-L1 adipocytes, calcein-AM fluorescence, 48 h, basal, profiling panel (AID 1163); conditions: 3T3-L1 adipocytes viability, higher = more signal
[2] = compound effects on hepatocellular carcinoma cell viability – HepG2, calcein-AM fluorescence, 48 h, basal, profiling panel (AID 1164); conditions: higher = more signal
[3] = compound effects on multiple myeloma cell viability – MM1S, calcein-AM fluorescence, 48 h, basal, profiling panel (AID 1165); conditions: higher = more signal
[4] = calcein-AM signal in unstimulated myeloma cells – cell-based, calcein-AM fluorescence, 48 h, PK04 Diversity Set, profiling panel (AID 1166); conditions: RPMI8226 myeloma viability, higher = more signal;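 note: cells grown under basal conditions without added stimulus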
[5] = JC-1 mitochondrial signal, unstimulated HepG2 cells – cell-based, JC-1 fluorescence, 24 h, 100 nL compound, profiling panel (AID 1167); conditions: HepG2 mitochondrial potential, higher = more signal
[6] = JC-1 mitochondrial signal, unstimulated adipocytes – cell-based, JC-1 fluorescence, 3T3-L1 adipocytes, 24 h, 100 nL compound, profiling panel (AID 1168); conditions: JC-1 mitochondrial fluorescence, higher = more signal, called active from +8 up or from −8 down
[7] = JC-1 mitochondrial signal, unstimulated myeloma cells – cell-based, JC-1 fluorescence, RPMI8226, 24 h, 100 nL compound, profiling panel (AID 1169); conditions: JC-1 mitochondrial potential fluorescence, higher = more signal
[8] = JC-1 mitochondrial signal, unstimulated MM1S myeloma – cell-based, JC-1 fluorescence, 24 h, 100 nL compound, profiling panel (AID 1170); conditions: MM1S mitochondrial potential, higher = more signal
[9] = resazurin metabolic signal in A549 cells – cell-based, resazurin fluorescence, 24 h, PK04 Diversity Set, profiling panel (AID 1171); conditions: A549 viability, higher = more signal, called active from +8 up or from −8 down
[10] = resazurin metabolic signal in HepG2 cells – cell-based, resazurin fluorescence, 24 h, PK04 Diversity Set, profiling panel (AID 1172); conditions: HepG2 viability, higher = more signal
[11] = budding yeast growth changes without added modifier – OD600, strain BY4716, 24 h, basal condition, primary screen (AID 1173); conditions: S. cerevisiae BY4716 growth, OD600, 24 h; higher = more signal, called active from +8 up or from −8 down
[12] = viability profiling in MM1S myeloma cells – cell-based, resazurin fluorescence, basal, 24 h, PK04 Diversity Set, profiling panel (AID 1174); conditions: higher = more signal, called active from +8 up or from −8 down
[13] = target: Dihydroorotate dehydrogenase (quinone), mitochondrial (Plasmodium falciparum (isolate 3D7)) (UniProt Q08210); test: inhibition of P. falciparum DHODH – biochemical, C-terminal His tag, absorbance 600 nm, primary screen (AID 1175); conditions: PfDHODH enzyme, DCIP absorbance 600 nm; higher = more signal, called active from +8 up or from −8 down;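 note: recombinant parasite enzyme with a five histidine tag at its C terminus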
[14] = growth modulation of vineyard yeast isolate – strain RM11-1a, OD600, basal, 24 h, primary screen (AID 1177);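 note: cultures grown under basal conditions with no added stressor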; conditions: S. cerevisiae RM11-1a growth, OD600, 24 h; higher = more signal, called active from +8 up or from −8 down
[15] = growth of efflux-deficient E. coli DRC39 – strain DRC39, OD650, 24 h, E. coli filamentation inducers, primary screen (AID 1178);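 note: growth measured as culture turbidity by optical density at 650 nm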; conditions: E. coli DRC39 acrAB, higher = more signal, called active from +8 up or from −8 down
[16] = growth of efflux-deficient E. coli DRC39 – strain DRC39, OD650, 48 h, E. coli filamentation inducers, primary screen (AID 1179);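 note: screen aims at cell division blockers that make cells filament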; conditions: E. coli DRC39 delta-acrAB growth, higher = more signal, called active from +8 up or from −8 down
[17] = viability profiling in RPMI8226 myeloma cells – cell-based, resazurin fluorescence, basal, 24 h, PK04 Diversity Set, profiling panel (AID 1180); conditions: higher = more signal;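 note: RPMI8826 multiple myeloma cell line at 5000 cells per well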
[18] = target: E3 ubiquitin-protein ligase XIAP (Homo sapiens) (UniProt P98170); test: small molecules binding XIAP protein – biophysical, small-molecule microarray, fluorescence 635 nm, primary screen (AID 1181); conditions: higher = more signal;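 note: score merges 667 nm emission and signal to noise over triplicate slides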
[19] = system: XIP peptide (Xip251-270) binding; test: XIP fragment 251-270 binding compounds – biochemical, small-molecule microarray, fluorescence 635/667 nm, 0.1 µg/mL protein, primary screen (AID 1182); conditions: fluorescent protein binding, 635 nm, higher = more signal, called active from +8 up or from −8 down
[20] = system: XIP peptide (Xip251-270); test: compounds binding XIP fragment 251-270 – biochemical, small-molecule microarray, fluorescence 635/667 nm, 0.5 µg/mL protein, primary screen (AID 1183); conditions: fluorescence 635 nm, higher = more signal

Dihydroorotate dehydrogenase (quinone), mitochondrial (Plasmodium falciparum (isolate 3D7)), sequence (Q08210 whole entry, looked up): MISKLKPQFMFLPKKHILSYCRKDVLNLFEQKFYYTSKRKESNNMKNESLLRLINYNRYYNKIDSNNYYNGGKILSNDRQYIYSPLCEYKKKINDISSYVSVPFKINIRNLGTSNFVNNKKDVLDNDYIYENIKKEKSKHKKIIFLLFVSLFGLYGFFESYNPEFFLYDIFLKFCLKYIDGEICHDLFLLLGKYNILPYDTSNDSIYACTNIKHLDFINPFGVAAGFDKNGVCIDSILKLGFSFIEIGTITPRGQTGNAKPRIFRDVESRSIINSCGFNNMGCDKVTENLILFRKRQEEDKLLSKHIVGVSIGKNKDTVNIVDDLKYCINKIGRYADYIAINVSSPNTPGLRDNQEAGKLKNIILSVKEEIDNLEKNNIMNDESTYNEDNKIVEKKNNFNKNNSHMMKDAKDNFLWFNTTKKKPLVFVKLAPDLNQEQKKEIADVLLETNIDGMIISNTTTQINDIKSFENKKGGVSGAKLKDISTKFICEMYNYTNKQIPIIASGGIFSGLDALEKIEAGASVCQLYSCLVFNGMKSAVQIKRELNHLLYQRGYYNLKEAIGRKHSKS
E3 ubiquitin-protein ligase XIAP (Homo sapiens), sequence (P98170 whole entry, looked up, the tested form may be a part): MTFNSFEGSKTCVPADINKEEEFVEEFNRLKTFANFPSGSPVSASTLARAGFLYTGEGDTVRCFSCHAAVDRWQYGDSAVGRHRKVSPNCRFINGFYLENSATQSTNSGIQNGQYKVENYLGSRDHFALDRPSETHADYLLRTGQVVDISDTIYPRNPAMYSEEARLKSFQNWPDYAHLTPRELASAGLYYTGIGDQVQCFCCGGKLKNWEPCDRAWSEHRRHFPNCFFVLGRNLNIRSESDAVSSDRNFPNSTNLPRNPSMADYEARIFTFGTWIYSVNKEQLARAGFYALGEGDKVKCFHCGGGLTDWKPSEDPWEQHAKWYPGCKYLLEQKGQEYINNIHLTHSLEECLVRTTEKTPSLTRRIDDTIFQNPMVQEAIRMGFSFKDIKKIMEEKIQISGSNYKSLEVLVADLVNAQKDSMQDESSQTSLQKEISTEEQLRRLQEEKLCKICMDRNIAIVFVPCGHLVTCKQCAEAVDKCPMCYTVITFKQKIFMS

| SMILES | z-score [1] | z-score [2] | z-score [3] | z-score [4] | z-score [5] | z-score [6] | z-score [7] | z-score [8] | z-score [9] | z-score [10] | z-score [11] | z-score [12] | composite z-score [13] | z-score [14] | z-score [15] | z-score [16] | z-score [17] | composite z-score [18] | composite z-score [19] | composite z-score [20] |
| --- | --- | --- | --- | --- | --- | --- | --- | --- | --- | --- | --- | --- | --- | --- | --- | --- | --- | --- | --- | --- |
| C=CC[C@@H](OC(=O)Nc1ccc(SC)cc1)c1ccc(OCCO)cc1 | 0.344 | -0.0505 | -0.2 | 0.0111 | -2.22 | 0.812 (inactive) | 0.561 | -0.774 | 0.364 (inactive) | 0.537 | -5.16 (inactive) | 0.822 (inactive) | -1.13 (inactive) | -0.0086 (inactive) | 1.28 (inactive) | 0.899 (inactive) | 0.301 | -0.0773 | 1.08 (inactive) | -0.689 |
| CCOC(=O)C[C@H]1[C@H](OC(=O)c2ccc(C(=O)c3ccccc3)cc2)[C@@H](NC(=O)Cc2ccc(OC)cc2)c2cc(OCCCO)ccc2N1C(=O)Cc1ccc(OC)cc1 | 0.234 | 0.398 | 0.856 | -0.481 | 2.05 | 0.755 (inactive) | -0.131 | 0.356 | 1.54 (inactive) | 0.964 | -1.99 (inactive) | 0.0905 (inactive) | 0.735 (inactive) | -1.05 (inactive) | 1.74 (inactive) | 1.06 (inactive) | 0.678 | 0.0871 | 0.608 (inactive) | 0.0768 |
| C=CCC(OC(C)=O)[C@@H]1[C@@H](N(Cc2ccc(-c3ccccc3)cc2)C(=O)c2ccc(-c3ccccc3)cc2)c2cc(OCCCO)ccc2N1C(=O)c1ccc(-c2ccccc2)cc1 (stereo not given in full) | 0.948 | 0.623 | 0.787 | 0.18 | 2.74 | 0.111 (inactive) | -0.176 | -0.0803 | 1.4 (inactive) | 1.46 | -0.435 (inactive) | 1.4 (inactive) | 0.169 (inactive) | -0.738 (inactive) | 1.34 (inactive) | 0.995 (inactive) | 0.899 | -0.0102 | -0.959 (inactive) | -0.58 |
| C=CCN1C(=O)[C@@]2(O[C@@H](CCn3cc(CCO)nn3)[C@H]([Si](C)(C)c3ccc(OC)cc3)[C@H]2C)c2cc(N3C(=O)c4cccc5cccc3c45)ccc21 | 0.0493 | -4.79 | -2.73 | -4.46 | -2.84 | 1.32 (inactive) | -1.15 | -2.09 | -5.51 (inactive) | -6.41 | -1.2 (inactive) | -9.06 (active) | -0.0753 (inactive) | 1.19 (inactive) | 2.37 (inactive) | 2.05 (inactive) | -6.23 | 0.137 | 0.254 (inactive) | 0.339 |
| NCCCCCNC(=O)[C@H]1C[C@H]2C(=O)NCC(=O)N2[C@H]1c1ccc(O)cc1 | 1.46 | -0.252 | -0.249 | 0.502 | 0.848 | -0.36 (inactive) | -0.806 | 0.231 | 0.518 (inactive) | -1.2 | 0.375 (inactive) | 0.352 (inactive) | -0.0658 (inactive) | 0.774 (inactive) | 0.172 (inactive) | 0.214 (inactive) | 1.18 | -0.0918 | 1.28 (inactive) | 0.57 |
